Assay outcomes (PubChem BioAssay)
USP8 block: human USP8 deubiquitinase inhibition. P40818. purified USP8, Ub-rhodamine cleavage fluorescence, 30 min. inhibition, % at 20 µM. hit rate 4.2% among 47,000. AID 1645853
UCHL1 block: human UCHL1 deubiquitinase inhibition | P09936 | purified UCHL1, Ub-rhodamine cleavage fluorescence | inhibition, % at 20 µM | hit rate 0.2% among 47,000 | AID 1645859
Target sequence (P09936 whole entry, looked up): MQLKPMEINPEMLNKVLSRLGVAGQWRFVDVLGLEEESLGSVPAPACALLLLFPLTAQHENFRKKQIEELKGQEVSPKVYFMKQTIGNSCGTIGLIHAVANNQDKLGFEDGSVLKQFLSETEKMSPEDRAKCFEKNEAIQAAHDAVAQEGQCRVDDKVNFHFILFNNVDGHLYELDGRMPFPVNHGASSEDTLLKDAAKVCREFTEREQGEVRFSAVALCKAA
USP10 block: inhibitors of human USP10 deubiquitinase | Q14694 | purified USP10, Ub-rhodamine fluorescence, 60 min | inhibition, % at 20 µM | hit rate 1.1% among 47,000 | AID 1645856
USP7 block: human USP7 deubiquitinase inhibition; hit rate 0.3% among 47,000; AID 1645854; purified USP7, Ub-rhodamine cleavage fluorescence; Q93009; inhibition, % at 20 µM
OTUD3 block: human OTUD3 deubiquitinase inhibition; AID 1645858; purified OTUD3, Ub-rhodamine fluorescence, 2 h; hit rate 0.7% among 47,000; Q5T2D3; inhibition, % at 25 µM
Hits are given with their value; n = inactive; x = no result shown. This is a sample that favours compounds with a hit; in the whole collection about 4.9% have one here. Rule as the data show it: active = inhibition above about 30%; inactive = the rest.

SMILES | USP8 block | UCHL1 block | USP10 block | USP7 block | OTUD3 block
CCN(c1ccccc1)S(=O)(=O)c1ccc2[nH]cc(C(=O)NCc3cccnc3)c(=O)c2c1 | 38 | n | n | n | n
O=C(NCCN1CCOCC1)c1[nH]nc2c1CCc1ccccc1-2 | n | n | n | n | n
COc1cc2c(C#N)c(OC)nc3c2c(n1)NC(C)(c1ccc(Br)cc1)N3 (stereo not drawn) | 85 | n | n | n | n
O=C(Cn1cnc2cc3c(cc21)OCCCO3)NC1CCCC1 | n | n | n | n | n
Cc1nnc(-c2ccc3ccn(CC(=O)N4CCCc5ccccc54)c3c2)o1 | 91 | 51 | 85 | n | n
COc1ccc(S(=O)(=O)Nc2cccc(C(=O)Nc3cccc4nsnc34)c2)cc1 | n | n | n | n | n
CCCn1c(NC(=O)Cc2coc3cc(OC)ccc23)nc2ccccc21 | 61 | n | n | n | n
O=C(c1cccc(S(=O)(=O)Nc2ccc(F)cc2)c1)N1CCCc2ccccc21 | n | n | n | n | n
Cc1cccc(C(C)C)c1NC(=O)Cn1c(COc2ccccc2)nc2ccccc21 | n | n | n | n | n
OC(c1ccc2c(c1)OCO2)c1ncc(-c2ccc(Cl)cc2)[nH]1 (stereo not drawn) | n | n | n | n | n
O=c1[nH]c2c(cnn2Cc2ccccc2)c(O)c1-c1nc(-c2ccccc2F)no1 | n | n | n | n | n
Fc1ccc(OCc2nc(-c3cccc(-c4ccn[nH]4)c3)no2)cc1 | 33.0 | n | n | n | n
Cc1c(OCc2ccccc2)noc1C1CCN(C(=O)CCN)CC1 | n | n | n | n | n
CCOc1cc(N2CCOCC2)c(OCC)cc1NC(=O)c1cc2c(s1)CCC2 | 50 | n | n | n | n
COc1ccc(CCC(=O)Nc2ccc3nc(N4CCN(c5ncccn5)CC4)cc(C)c3c2)cc1 | 36 | n | n | n | n
CCCCc1ccc(-c2cc(C(=O)NCCN3CCOCC3)c3cc(Br)ccc3n2)cc1 | n | n | n | n | 30
COCCN(C)C(=O)c1c2c(NCC3CC3)ncnc2n2ccccc12 | 30.5 | n | n | n | n
Cc1c(CCC(=O)N2CC[C@@]3(O)CCCC[C@H]3C2)c(=O)oc2cc(OCc3ccc(F)cc3F)ccc12 | n | n | n | n | n
COc1ccc(OC)c(NC(=O)CS(=O)(=O)c2cn(CC(=O)N3CCC(C)CC3)c3ccccc23)c1 | 32 | n | n | n | n
Cc1ccccc1NS(=O)(=O)c1cc2[nH]c3c(c2cc1C)C(=O)CCC3 | 40 | n | n | n | n
CC(=O)Nc1cccc(NC(=O)c2ccc(CSc3ccc(Cl)cc3)cc2)c1 | n | n | n | n | n
O=C(NC(Cc1ccccc1)c1nc2ccccc2[nH]1)C1CCC1 (stereo not drawn) | 63 | n | n | n | n
O=C(Nc1ccc(N2CCC(n3cccc3)CC2)cc1)c1ccccc1 | 30.5 | n | n | n | n
O=C(CCCC(=O)c1ccccc1)Nc1ccc2c(c1)CCC2 | n | n | n | n | n
CCCn1c(-c2ccc(OC)cc2)nc2ccccc21 | n | n | n | n | n
SMILES | USP8 block | UCHL1 block | USP10 block | USP7 block | OTUD3 block
Cc1noc(C)c1CN1CC[C@H]2O[C@H](C(=O)NCc3ccco3)CC[C@H]21 | n | n | n | n | 33
CC1c2cc3c(cc2CCN1CC(=O)Nc1cc(Cl)ccc1-n1cncn1)OCCCO3 (stereo not drawn) | 47 | n | n | n | n
COc1ccc(NC(=O)Cn2c(=O)n(CCCCC(=O)NCc3ccco3)c(=O)c3ccccc32)cc1Cl | n | n | 59.2 | n | n
Cc1ncc2c(n1)C1(CCN(Cc3ccc(F)c(F)c3)CC1)OCC2 | n | n | n | n | n
Cc1cc(C(=O)COC(=O)c2cc(=O)[nH]c3ccccc23)c(C)n1CC(F)(F)F | n | n | n | n | n
Cn1cc(C2CCCN2C(=O)Cc2csc(C(C)(C)C)n2)cn1 (stereo not drawn) | n | n | n | n | n
O=C(CCn1c(=O)c2sccc2n(Cc2ccc([N+](=O)[O-])cc2)c1=O)NCc1ccccc1 | 60.8 | n | 39.2 | n | 44.1
O=C(Nc1ccc2cn[nH]c2c1)c1cc(-c2ccco2)on1 | 41 | n | n | n | n
O=C(Cn1cc(C(=O)C2CCCCC2)c2ccccc21)Nc1ccccc1C(F)(F)F | n | n | n | n | n
Cc1ccccc1NC(=O)Cn1cncc(-c2nc(-c3ccccc3)cs2)c1=O | n | n | n | n | n
N#Cc1cccc(NC(=O)C(Cc2c[nH]c3ccccc23)NC(=O)c2cccs2)c1 (stereo not drawn) | n | n | n | n | n
Cc1ccc(N2CC(c3nnc(NC(=O)Cc4ccc(F)cc4)s3)CC2=O)cc1C (stereo not drawn) | n | n | n | n | n
C[C@@H](c1ccccc1)N1C(=O)N[C@@H](CCC(=O)Nc2ccc3c(c2)OCO3)C1=O | 52 | n | n | n | n
Nc1ccc2oc(-c3cccc(-c4nc5cc(N)ccc5o4)n3)nc2c1 | 73 | n | 37 | n | 40
N#Cc1ccccc1Cn1c(=O)n(Cc2ccco2)c(=O)c2ccccc21 | n | n | n | n | n
CC(C)(C)c1ccc(N(CC(N)=O)S(C)(=O)=O)cc1 | n | n | n | n | n
COc1cccc(C2c3[nH]c4ccccc4c3C[C@@H]3C(=O)N(CC(O)c4ccccc4)CC(=O)N23)c1 (stereo partly drawn) | 31.5 | n | n | n | n
O=C(Nc1cccc(S(=O)(=O)N2CCOCC2)c1)C1Cc2ccccc2CN1C(=O)c1ccco1 (stereo not drawn) | 40 | n | n | n | n
Cc1cc(O)c(Oc2cc(C)cc(O)c2O)c(O)c1 | n | n | n | n | 34
O=C(Cn1ccc2ccn(Cc3ccccc3)c2c1=O)Nc1ccccc1Cl | 77.2 | n | n | n | n
CCCC1Cc2c(sc3nc(SCC(N)=O)nc(N)c23)CO1 (stereo not drawn) | n | n | n | n | n
Cn1cc(-c2cnc(-c3ccnn3C)nc2)cc1C(=O)NCCc1ccccc1 | n | n | n | n | n
O=C1c2ccccc2-c2nnc(-c3ccncc3)cc21 | 95 | n | n | n | n
O=C(Nc1ccc(F)cc1)c1c(O)c2cnn(Cc3ccccc3)c2[nH]c1=O | 42.0 | n | n | n | n
Cc1ccc(NC(=O)Cn2ncc3c(N4CCCC4)ncnc32)c(C)c1 | n | n | n | n | n
SMILES | USP8 block | UCHL1 block | USP10 block | USP7 block | OTUD3 block
Cc1cc(NC(=O)COc2ccc3oc4c(c3c2)CCCC4)n(-c2ccccc2)n1 | n | n | 39.0 | n | n
COCCn1ccc2nc(C)c(C(=O)NCc3ccc(C)cc3)cc2c1=O | n | n | n | n | n
COc1ccc(COc2ccc3c(C)c(CC(=O)N4CC[C@@]5(O)CCCC[C@H]5C4)c(=O)oc3c2)cc1 | 33.5 | n | 61.9 | n | n
CCN(C1CCS(=O)(=O)C1)S(=O)(=O)c1ccc(Cl)cc1 (stereo not drawn) | n | n | n | n | n
COc1ccc(Cn2nnc(C(=O)N3CCCCC3)c2-n2cccc2)cc1 | n | n | n | n | n
Cc1occc1C(=O)N1CCC2(CCCN(c3ncccn3)C2)C1 (stereo not drawn) | n | n | n | n | n
COc1cccc(N2C(=O)N3CCc4c([nH]c5ccc(OC)cc45)[C@@]3(C)C2=O)c1 | n | n | n | n | n
C(=C\c1nc(-c2cccc(-c3ccn[nH]3)c2)no1)/c1ccco1 | 35.4 | n | n | 30.8 | n
Cc1ccc2nc(-c3ccccc3O)c(Nc3ccc(Cl)cc3)n2c1 | 76.1 | n | n | n | n
